Screens as filed in PubChem BioAssay.
uPA generation: inhibitors of cell surface uPA generation | Potency, µM (highest dose often 38.3 µM), without a hit: at the highest dose activity change, negative = inhibition, actives largely listed as inhibitors | AID 540303 | cell surface uPA generation assay, qHTS | 0.31% of 330,000 active; active means well fitted inhibition curve with a large enough effect; inconclusive means small, poorly fitted or top-dose-only effect; inactive means no such curve, though single readings can be large or run the other way; tested in mouse RAW 264.7 cells; further: potency means the concentration at half of the fitted maximal effect; on the % scale 0 is the no-effect control and ±100 the full control effect; nearly all actives have a fitted effect of over 55% in size
Six1-Eya2 blk: blocks human Six1 binding to Eya2 | Q15475+O00167 | AlphaScreen GST-Six1/His-Eya2 binding, biochemical; active compounds read low | activity change, % (no concentration beside the values) | 0.56% of 360,000 active | AID 651725; further: on the % scale 0 is the no-effect control and ±100 the full control effect
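Compounds are tested against tagged Six1 and Eya2 proteins bridged by glutathione donor and nickel acceptor beads; after a one-hour incubation at 37 °C without light, AlphaScreen emission is recorded.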
MBNL1-CUG inh: MBNL1-poly(CUG) RNA binding inhibition | 0.036% of 280,000 active | AID 2675 | Q9NR56 | TR-FRET MBNL1-His/biotin-(CUG)12 binding, 665/545 ratio | Potency, µM (titrated, usually from 57.5 µM), for inactives: at the highest dose activity change, negative = inhibition, hits mostly inhibitors; active means well fitted inhibition curve with a large enough effect in the signal ratio, with a control signal flat, not every such curve was filed as active; inconclusive means small, poorly fitted or top-dose-only effect, or effect the other way, or a change in a side signal; inactive means no such curve, though single readings can be large or run the other way; the % refers to the signal ratio; further: potency means the concentration at half of the fitted maximal effect; on the % scale 0 is the no-effect control and ±100 the full control effect
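Compound titration spanned 92 nM–58 uM against the MBNL1-His/biotin-(CUG)12 complex. After 60 min at room temperature with 5 nM streptavidin-XL665 and 0.055 ng/ul terbium anti-His, ratiometric 665/545 nm emission (Ex 340 nm) normalized to controls.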
Mito fusion act: mitochondrial division inhibition or fusion activation. S. cerevisiae fusion-defective mutant growth rescue, CellTiterGlo 48 h. 0.23% of 320,000 active. AID 485298. Potency, µM (top dose mostly 46.1 µM), for inactives: at the top dose growth rescue (activation), usual class: activators; active means well fitted activation curve with a large enough effect; inconclusive means small, poorly fitted or top-dose-only effect; inactive means no such curve, though single readings can be large or run the other way; further: potency means the concentration at half of the fitted maximal effect; % of control where 0% means no effect; nearly all actives have a fitted effect of over 45% in size
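Temperature-sensitive fusion-defective S. cerevisiae (e.g. fzo1-1, mgm1-5) were grown with compound in YPEG medium (3% ethanol, 3% glycerol) for 48 hours at 37C. Growth rescue was measured as viability by CellTiterGlo luminescence after 10 minutes at ambient.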
CtBP-E1A blk: blocks the CtBP interaction with E1A | AlphaScreen GST-E1A/His-CtBP binding, 1536-well; active compounds read low | 0.49% of 340,000 active | AID 651724 | activity change, % (test concentration not listed); further: on the % scale 0 is the no-effect control and ±100 the full control effect
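AlphaScreen with 125 nM GST-E1A and 125 nM His-CtBP (5X stocks) in Tris pH 8.0, 300 mM NaCl, BSA, Tween 20, TCEP. Compounds preincubated 2 h at 37 deg C, then glutathione donor/nickel acceptor beads added for 1 h at 37 deg C in dark.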
Numbers without * were called inactive; ? = inconclusive; nt = no result given; [ ] = dose if it differs, or a comment. Most compounds without a hit are left out; they make up all but 1.1% or so of the library. Unless noted, no stated cut-off is given here; in the data, active means activity change below about -65%; inconclusive means mostly about -30% to -63%; inactive means weaker than that.

SMILES	uPA generation	Six1-Eya2 blk	MBNL1-CUG inh	Mito fusion act	CtBP-E1A blk
COc1ccccc1OCC(=O)N/N=C/c1cccc2cccnc12	-7%	-74*	?	-3%	-86*
Cc1cccc(-c2nc3ccccc3c(=O)n2NC(=O)/C=C/c2ccc([N+](=O)[O-])cc2)c1	16%	-8	?	1%	-81*
O=C(NCCc1c[nH]c2ccccc12)c1[nH]c(C(F)(F)F)nc1-c1ccccc1	nt	-23	nt	nt	-20
CC(=O)c1cc(F)ccc1OCC(=O)Nc1ccc2c(c1)OCO2	-5%	2	nt	nt	0
CCC(C)C(CO)NCCCn1cnc2c(OC)ncnc21 (stereo not given)	nt	-1	nt	nt	2
COc1ccc(OC)c(-c2csc(NC(=O)COC(=O)C3(C)CC3(Cl)Cl)n2)c1 (stereo not given)	-9%	-10	nt	16µM*	-8
O=C1c2cccc3c(O)ccc(c23)C(=O)N1Cc1ccccc1	-6%	-4	49%	18µM*	10
CCN1C(=NCCN2CCOCC2)N[C@@H](CCc2ccccc2)C(C(=O)OC)=C1C	nt	nt	4%	-3%	nt
CCN(CC)c1ccc(/C=N/NC(=S)NC)c(O)c1	?	-90*	17%	-1%	?
O=C(O)c1ccc2c(c1)C(=O)N([C@]1(C(=O)O)CC1c1ccccc1)C2=O (stereo not given in full)	nt	nt	nt	-4%	nt
O=S(=O)(NCCC(c1ccc(F)cc1)c1ccco1)c1ccccc1 (stereo not given)	3%	-17	0%	22µM*	-5
COc1cc2[nH]c(=S)nc(NCc3cccnc3)c2cc1OC	2%	-69*	-2%	-7%	-82*
Cn1c(=O)c(Nc2ccc(O)cc2)c2c3c(cccc31)C(=O)c1ccccc1-2	-2%	-77*	?	16%	-73*
CCc1ccc(C(O)c2ncc(-c3cccc(OC)c3)[nH]2)cc1 (stereo not given)	nt	-20	nt	nt	-18
O=[N+]([O-])c1cc(Cl)ccc1Nc1ccccc1	-9%	-78*	?	0%	nt
Oc1c(Cl)cc(Cl)cc1/C=N/NC(=S)NC1CC2C=CC1C2 (stereo not given)	-6%	?	-27%	7%	-82*
CC(C)[C@H](NS(=O)(=O)c1ccccc1)C(=O)OCC(=O)Nc1ccccc1Sc1ccccc1	-5%	8	-2%	22µM*	3
Cc1nc2ccccc2c(=O)n1NC(=O)/C=C/c1ccc(Br)cc1	3%	-14	nt	26%	-65*
Cc1csc(NC(=O)c2ccc(N3CCCC3=O)cc2)n1	2.8µM*	3	0%	-16%	nt
Cc1ccc(C2(C)CC(C)(C)N(C(=O)CSc3nnc(C)s3)c3ccccc32)cc1 (stereo not given)	-10%	-14	nt	?	1
O=C(Nc1ccccc1F)c1ccc(O)c2ncccc12	nt	nt	nt	2%	nt
COc1ccc(-c2c[n+](CC(=O)OC3CC(C)CCC3C(C)C)c3n2CCC3)cc1 (stereo not given)	6.3µM*	2	-3%	4%	-1
O=C(CCS(=O)(=O)c1ccccc1)Nc1ccccn1	0%	9	-5%	2%	4
COc1cc(OC)c2c(-c3ccccc3)cc(=O)oc2c1C(CCN1CCCC(C)C1)c1ccc(N(C)C)cc1 (stereo not given)	?	-67*	8%	-44%	nt
O=[N+]([O-])c1ccc(O)c(/C=N/Nc2nn[nH]n2)c1	2%	-74*	?	-3%	?
SMILES	uPA generation	Six1-Eya2 blk	MBNL1-CUG inh	Mito fusion act	CtBP-E1A blk
Cc1cccc[n+]1CCCCCCCCCC[n+]1ccccc1C	2%	1	-5%	13%	-2
Cc1cc(C(=O)N2CCC2(C)C(=O)NCC(C)(C)C)nn1C (stereo not given)	nt	12	nt	nt	9
CCN(CC)c1ccc(/C=N/N2CCN(Cc3ccccc3)CC2)cc1	-5%	?	15%	-15%	?
CC(C)CN1C(=O)C(=O)N(CC(=O)NCCCc2ccccc2)C1=O	nt	1	nt	nt	6
CCCCCNC1=CC(=O)CC(c2ccccc2)C1 (stereo not given)	-17%	-11	-2%	-6%	-1
Cc1ccc(N2CCOCC2)c2c1C(=O)c1ccccc1C2=O	-7%	-76*	?	-1%	?
O=C(Nc1ccc(F)cc1)C(c1ccccc1OC(F)(F)F)N1CCN(C(=O)c2ccco2)CC1 (stereo not given)	nt	-1	nt	nt	3
O=C(C1CCCCC1)N1C[C@@H](O)[C@H](n2cc(-c3ccc(F)cc3)nn2)C[C@@H]1c1ccc(Cl)cc1	nt	2	nt	nt	4
O=C(CNC(=O)c1ccco1)N/N=C/c1ccc(O)cc1O	-7%	-86*	12%	-2%	nt
COc1ccc(OC)c(/C=C/C(=O)Oc2ccc(C(C)=O)cc2)c1	1%	-23	17%	-13%	-88*
CCCNC(=O)C1(C)CCCN(C(=O)/C=C/c2ccccc2)C1 (stereo not given)	nt	0	nt	nt	9
CNc1ncnc2c1ncn2[C@H]1CN(CCOC)C[C@@H](CO)O1	nt	24	nt	nt	34
CCCCCCCCCC[n+]1cccc2c3ccccc3ccc21	0.71µM*	-4	?	2%[9.22 µM]	-2
COC(=O)/C=C1\OC(C2CC2)c2ccccc21 (stereo not given)	nt	10	nt	nt	-23
Cc1ccc(O)c(/C=N/NC(=O)CN2CCCC2)c1	?	-65*	6%	1%	nt
CCCCN(C(=O)c1ccc(S(=O)(=O)N(C)c2ccccc2)cc1)c1c(N)n(CCC)c(=O)[nH]c1=O	3%	11	nt	nt	nt
CN1CCN(c2cc(CNC[C@H]3O[C@@H](n4cnc5c(=O)[nH]c(N)nc54)[C@H](O)[C@@H]3O)ccc2F)CC1	nt	6	nt	nt	-19
O=C1C(=O)c2ccccc2C(O)=C1CCCCl	11µM*	-10	nt	-10%	-25
c1ccc(-c2cn3ccccc3n2)cc1	-6%	-13	nt	nt	-3
O=C1CSC(=S)N1N=Cc1c(O)ccc2ccccc12	1%	-88*	nt	nt	-89*
COc1ccc(N(CC(=O)Nc2cc(Cl)ccc2OC)S(=O)(=O)c2c(C)[nH]c(=O)[nH]c2=O)cc1	1%	-90*	-5%	27%	-95*
c1coc(-c2ccc3ncnc(NCc4cccs4)c3c2)c1	nt	nt	nt	9%	nt
Cc1cc(C)n2c(Nc3ccc4c(c3)OCCO4)c(-c3ccccn3)nc2n1	nt	-89*	nt	nt	?
CC(=O)NC(c1ccco1)c1cc(Cl)c2cccnc2c1O (stereo not given)	nt	nt	nt	10%	nt
CN(C)c1ccc(C=C2C=CC=C2)cc1	-3%	-66*	nt	nt	-27
COc1cc(-c2noc(C)c2-c2ccc(N(C)C)nc2)cc(OC)c1OC	-73%	-10	-11%	1%	nt
O=C(NCc1ccc(F)cc1)c1cc(C2CCCN(C(=O)c3ccc4ccccc4c3)C2)on1 (stereo not given)	nt	-6	nt	nt	-5
